Fluor 339 460: intrinsic fluorescence of library compounds, ex339/em460 – biochemical, MLSMR library, data from DPM-DC assay, artefact control, profiling panel | compound autofluorescence, ex339/em460 nm, NADH buffer; stronger effect = higher value; 1 = no-compound wells, NADH background | fluorescence fold increase at 10 µM | actives 5.5% (n = 65,000);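 active = at 10 µM, mean starting fluorescence two-fold or more over control wells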;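 also: signal is the first read of a kinetic run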
Cdc25B inh: inhibitors of Cdc25B phosphatase catalytic domain, primary screen, biochemical, OMFP fluorescence. actives 0.1% (n = 65,000). inhibition, %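 (compounds tested at 10 µM final in the well)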. M-phase inducer phosphatase 2 (Homo sapiens), P30305. AID 368, 2006. recombinant Cdc25B, OMFP fluorescence Ex485/Em525; in the data active = inhibition above about 50%
A340 absorber: compound light absorbance at 340 nm, profiling panel, artefact control, biochemical, MLSMR library, data from PS, PMK, MK assays; compound absorbance at 340 nm, fold over control; fold change at 10 µM; 65,000 tested, under 10 active; AID 708, 2007;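 active = at 10 µM dose, initial 340 nm absorbance at least 2 fold that of control wells; inactive = change under 2 fold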;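 also: initial absorbance extrapolated from kinetic A340 decline of NADH oxidation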
NADH enzymes: inhibitors of PK/LDH coupling enzymes, profiling panel, artefact control, biochemical, MLSMR library. coupled PK/LDH NADH assays, four targets. IC50, µM (doses to about 10 µM), for inactives: top-dose inhibition. actives 0.02% (n = 65,000). AID 774, 2007;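 active = single-dose screening hits from any of four coupled enzyme assays that gave an IC50 when retested across doses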;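 also: the DPM-DC format reads NADH fluorescence rather than 340 nm absorbance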
Hsp90 block: tumor Hsp90 inhibitors, primary screen, cell lysate, fluorescence polarization, NCI-N417 lysate. inhibition, % at 30 µM. actives 0.35% (n = 64,000). Cy3B-geldanamycin FP displacement;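 active = inhibition above 50%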;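 also: 0% = tracer plus lysate wells and 100% = tracer alone without lysate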
MKP-1 inh: MKP-1 phosphatase inhibitors, primary screen, biochemical, in vitro. recombinant MKP-1, OMFP hydrolysis fluorescence. inhibition, %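 (compounds tested at a single concentration somewhere between 10 and 100 µM)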. actives 0.15% (n = 65,000);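 active = inhibition above about 50%, limit read from the data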;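 also: 0% = DMSO max control wells and 100% = wells with enzyme stopped by NaOH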
* = called active by the depositor; nt = no result shown. A selection: hits, their analogues and other compounds. The true share with any hit is near 5.7%.

SMILES	Fluor 339 460	Cdc25B inh	A340 absorber	NADH enzymes	Hsp90 block	MKP-1 inh
COc1cc(N)c2ncccc2c1	nt	nt	nt	nt	17.5	nt
CN(Cc1c(F)cccc1Cl)c1ccc(S(=O)(=O)N2CCOCC2)cn1	2.57*	-7.0	1	8.0%	-4.6	32.6
O=c1c2ccccc2nc2n1CCN2Cc1ccc(Cl)cc1	2.18*	0.5	1.04	5.0%	-3.2	3.6
CCOC(=O)c1cnn2c(C(F)(F)F)cc(-c3ccccc3)nc12	2.2*	2.3	1.07	8.0%	-3.4	8.6
COc1ccc(-c2nc(C(N)=O)c3[nH]c(=O)n(-c4ccccc4OC)c3n2)c(OC)c1	1.24	-10.7	1.09	8.0%	-0.1	2.4
O=C(C1CCCN(Cc2ccccc2Br)C1)N1CCCCC1 (configuration not stated)	1.15	-6.6	1.03	2.0%	1.3	-9.2
Cc1ccc(C2Nc3ccccc3-c3nc4ccccc4n32)o1 (configuration not stated)	2.45*	-12.1	1.05	1.0%	-7.2	10.2
NCC1OC(O[C@@H]2[C@H](O)C(OC3C(O)C(N)CC(N)C3OC3OC(CO)C(O)C(O)C3N)O[C@@H]2CO)C(N)C(O)C1O (some centres not stated)	nt	nt	nt	nt	1.0	nt
O=C(Nc1sc2c(c1C(=O)NCc1ccco1)CCCC2)c1ccc2c(c1)OCO2	2.9*	-1.9	1.02	6.0%	-16.9	16.7
Cc1cc(C)n(-c2ccc(C(=O)Nc3nc4ccccc4s3)cc2)n1	3.29*	-9.5	1.02	10.0%	-1.9	22.6
COc1ccc(C2C3=C(CC(C)(C)CC3=O)Nc3c2c(=O)[nH]c2nc(C)nn32)cc1 (configuration not stated)	2.54*	-2.4	1.05	16.0%	0.2	-7.6
CCOC(=O)N1CCC(NC(=O)c2ccc3c(c2)N(CC)CCS3)CC1	2.42*	-6.8	0.99	4.0%	-3.0	-4.8
COc1ccccc1-n1c(=O)[nH]c2c(C(N)=O)nc(C3CCCCC3)nc21	1.77	-1.6	1.04	11.0%	0.4	34.7
CCn1c2ccccc2c2nc3cc(S(=O)(=O)N4CCOCC4)ccc3nc21	1.37	-9.2	1.12	24.0%	1.9	37.0
CCCCN(C)C(=O)c1c[nH]c2ccc(S(=O)(=O)N3CCOCC3)cc2c1=O	2.17*	1.1	1.05	4.0%	0.6	9.8
CS(=O)(=O)c1nc(-c2ccco2)cc(C(F)(F)F)n1	1.25	-1.3	1.19	10.0%	nt	1.4
O=C(c1ccc(Cl)cc1)N1CCN(c2nc(N3CCCCC3)nc(N3CCCCC3)n2)CC1	1.23	5.0	1.05	3.0%	nt	-0.7
Cc1nn(-c2ccccc2)c(C)c1C(=O)OCC(=O)Nc1ccc2c(c1)OCO2	1.05	-23.6	1.03	5.0%	nt	13.9
CCOc1cc(NC(=O)c2ccco2)c(OCC)cc1NC(=O)c1cc(OC)c(OC)c(OC)c1	3.99*	-7.2	1.06	5.0%	3.1	19.4
CCN(CC)c1ccc2cc(-c3nc4ccccc4n3C)c(=O)oc2c1	2.13*	-2.5	1.05	5.0%	-1.0	9.9
O=C(Nc1ccncc1)c1cc2ccccc2oc1=O	1.15	-11.8	1.06	4.0%	0.1	24.0
COc1cc(C(=O)OCCN2CCOCC2)cc(OC)c1OC	1.05	2.3	1.03	2.0%	nt	5.7
COC(=O)c1ccc(Oc2c(C)oc3c(CN4CCN(C)CC4)c(O)ccc3c2=O)cc1	3.84*	3.5	1.15	9.0%	-1.9	8.8
C=CCn1c(=N)c(C(=O)NCCCOC)cc2c(=O)n3cccc(C)c3nc21	2.28*	-8.4	1.05	0.0%	-3.1	3.2
CCOC(=O)c1ccc(N2CC(O)=C(c3nc4ccccc4c(=O)[nH]3)C2=N)cc1	2.36*	-6.5	1.11	3.0%	-13.5	18.2
COCCN(CCOC)Cc1cc(=O)oc2cc3c(cc12)CCC3	1.2	-12.3	1.07	9.0%	-8.5	-0.8

Screening results as filed in PubChem.
